Laboratory results reported in PubChem BioAssay AID624138 (Broad Institute, 2012).
In all, about 17,000 compounds went through this assay and about 35 (0.2%) were called active.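 How the source made its calls: active means compounds whose four printed spots each show fluorescence over background unusually high for their array block, chance value under 7%; inactive means the rest.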 For the sample, actives were picked, then their nearest neighbours and some compounds at random.

target: Signal transducer and activator of transcription 3 (Homo sapiens) (UniProt P40763); assay: small molecules binding His-tagged STAT3 – biochemical, small molecule microarray, single point, set 2, primary screen (AID 624138); details: anti-His fluorescence
Sequence (P40763 whole entry, looked up): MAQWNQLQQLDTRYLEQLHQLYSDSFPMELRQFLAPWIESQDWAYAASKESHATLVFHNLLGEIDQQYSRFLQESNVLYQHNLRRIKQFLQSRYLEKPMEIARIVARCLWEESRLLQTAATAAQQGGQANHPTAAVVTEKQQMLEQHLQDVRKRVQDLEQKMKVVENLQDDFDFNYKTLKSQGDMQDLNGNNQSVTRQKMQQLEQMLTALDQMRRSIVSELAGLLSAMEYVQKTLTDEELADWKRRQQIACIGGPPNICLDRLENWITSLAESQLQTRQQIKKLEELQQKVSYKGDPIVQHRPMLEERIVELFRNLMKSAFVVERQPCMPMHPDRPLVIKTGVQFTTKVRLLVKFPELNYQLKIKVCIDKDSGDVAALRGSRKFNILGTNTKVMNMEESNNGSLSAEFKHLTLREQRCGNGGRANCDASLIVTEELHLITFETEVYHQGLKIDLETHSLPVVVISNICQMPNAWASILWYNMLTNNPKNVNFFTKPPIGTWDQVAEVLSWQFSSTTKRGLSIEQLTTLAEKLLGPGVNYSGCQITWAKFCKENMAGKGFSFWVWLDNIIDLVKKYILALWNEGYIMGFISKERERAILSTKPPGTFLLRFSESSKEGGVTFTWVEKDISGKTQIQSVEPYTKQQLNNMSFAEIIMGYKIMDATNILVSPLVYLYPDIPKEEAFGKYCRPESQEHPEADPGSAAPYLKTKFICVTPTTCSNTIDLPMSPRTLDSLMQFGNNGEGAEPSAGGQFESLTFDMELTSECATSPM

Row | SMILES | outcome
1 | CC(Oc1ccccc1)C(=O)N[C@@H]1C(=O)N2[C@@H]1SC(C)(C)[C@@H]2C(=O)O (some centres undefined) | inactive
2 | C[C@H]1CCCCO[C@H](CN(C)Cc2ccccc2)[C@@H](C)CN([C@@H](C)CO)C(=O)c2cc(NS(C)(=O)=O)ccc2O1 | inactive
3 | COc1ccc(CCN2C(=O)[C@@]3(Cc4ccccc42)c2ccccc2C(=O)N(Cc2ccccc2C(F)(F)F)[C@H]3c2ccc(CO)cc2)cc1 | inactive
4 | COc1cccc(-c2cc(C(F)(F)F)n3nc(C(=O)NCc4ccccn4)cc3n2)c1 | inactive
5 | C[C@@H]1CN([C@H](C)CO)C(=O)c2cc(NC(=O)Nc3ccccc3)ccc2O[C@@H]1CN(C)Cc1ccc(Cl)c(Cl)c1 | inactive
6 | CCOC(=O)c1sc(NC(=S)Nc2ccc3c(c2)OCCO3)c(C(=O)OCC)c1C | inactive
7 | Cc1noc(C)c1NC(=O)Nc1cccc2c1O[C@H](CN(C)C(=O)Nc1c(C)noc1C)[C@@H](C)CN([C@@H](C)CO)C2=O | inactive
8 | C[C@@H]1CN([C@@H](C)CO)C(=O)CCCn2nncc2CO[C@@H]1CN(C)Cc1ccccc1 | inactive
9 | CC(C)NC(=O)Nc1ccc2c(c1)C(=O)N([C@H](C)CO)C[C@H](C)[C@@H](CN(C)C(=O)CCCN(C)C)OCCCC[C@@H](C)O2 | inactive
10 | C[C@H](CO)N1C[C@H](C)[C@H](CN(C)C(=O)CCC(F)(F)F)OCCCC[C@H](C)Oc2ccc(NS(C)(=O)=O)cc2C1=O | active
11 | Cc1cc(OCC(=O)Nc2ccccc2C(N)=O)cc(C)c1Br | inactive
12 | Cc1noc(C)c1NC(=O)N(C)C[C@@H]1OCCCC[C@@H](C)Oc2ccc(NC(=O)C3CCCCC3)cc2C(=O)N([C@H](C)CO)C[C@@H]1C | inactive
13 | CCN(CCCCOC(=O)c1ccc(OC)c(OC)c1)C(C)Cc1ccc(OC)cc1 (centres undefined) | inactive
14 | C[C@H](CO)N1C[C@H](C)[C@@H](CN(C)S(=O)(=O)c2cccs2)Oc2ccc(NC(=O)Nc3cccc4ccccc34)cc2CC1=O | inactive
15 | C[C@@H]1CN([C@@H](C)CO)C(=O)c2cc(NS(C)(=O)=O)ccc2O[C@@H]1CN(C)C | inactive
16 | Cc1noc(C)c1NC(=O)Nc1ccc2c(c1)C(=O)N([C@@H](C)CO)C[C@H](C)[C@@H](CN(C)C(=O)C1CCCCC1)OCCCC[C@@H](C)O2 | inactive
17 | C=C1C(=C/C=C2\CCC[C@]3(C)[C@@H]([C@H](C)CCCC(C)(C)O)CC[C@@H]23)C[C@@H](O)C[C@@H]1O | inactive
18 | CNC[C@@H]1Oc2ccc(NC(=O)CCC(F)(F)F)cc2C(=O)N([C@@H](C)CO)C[C@@H]1C | inactive
19 | OCc1nc2ccccc2n1CCOc1cccc(Cl)c1 | inactive
20 | Cc1ccc(Cn2c(NCc3nc4ccccc4n3C)nc3ccccc32)cc1 | inactive
21 | C[C@@H]1CCCCO[C@H](CN(C)C(=O)CCC(F)(F)F)[C@H](C)CN([C@H](C)CO)C(=O)c2cc(NS(C)(=O)=O)ccc2O1 | inactive
22 | Cc1noc(C)c1S(=O)(=O)Nc1ccc2c(c1)C(=O)N([C@@H](C)CO)C[C@@H](C)[C@@H](CN(C)C)O2 | inactive
23 | C[C@@H]1CN([C@H](C)CO)C(=O)c2cc(NC(=O)Nc3ccccc3)ccc2O[C@@H](C)CCCCO[C@@H]1CN(C)S(=O)(=O)c1ccc(F)cc1 | inactive
24 | C[C@@H]1CN([C@@H](C)CO)C(=O)c2cc(NC(=O)Nc3ccc4c(c3)OCO4)ccc2O[C@@H]1CN(C)C(=O)Nc1ccc2c(c1)OCO2 | inactive
25 | C[C@@H]1CCCCO[C@@H](CN(C)Cc2ccc(Cl)c(Cl)c2)[C@@H](C)CN([C@@H](C)CO)C(=O)c2cc(NS(C)(=O)=O)ccc2O1 | inactive

Row | SMILES | outcome
26 | C[C@@H]1CCCCO[C@H](CN(C)C(=O)Nc2ccc3c(c2)OCO3)[C@@H](C)CN([C@@H](C)CO)C(=O)c2cc(NC(=O)CCC(F)(F)F)ccc2O1 | inactive
27 | Cc1noc(C)c1NC(=O)N(C)C[C@@H]1Oc2ccc(NC(=O)Nc3ccc4c(c3)OCO4)cc2CC(=O)N([C@H](C)CO)C[C@H]1C | inactive
28 | O=C(CCc1nc(-c2ccccc2Cl)no1)Nc1ccc(Cl)c(Cl)c1 | inactive
29 | COc1ccc(-c2oc3cc(OC)ccc3c2C(=O)c2ccc(C#N)cc2)cc1 | inactive
30 | C[C@H]1CCCCO[C@@H](CN(C)C(=O)c2ccccc2)[C@@H](C)CN([C@@H](C)CO)C(=O)c2cc(NS(=O)(=O)c3cccs3)ccc2O1 | inactive
31 | O=C(NCc1ccco1)c1nc2ncccn2n1 | inactive
32 | C[C@H](CO)N1C[C@H](C)[C@H](CN(C)C)Oc2c(NS(=O)(=O)c3ccc(Cl)cc3)cccc2C1=O | inactive
33 | COC(=O)c1c(NC(=O)c2cc(-c3ccccn3)nc3ccc(Br)cc23)sc(C(=O)N(C)C)c1C | inactive
34 | Cc1cccc(-n2c(SCC(N)=O)nnc2-c2ccncc2)c1C | inactive
35 | Cc1ccc(NC(=O)C(C)N(c2ccc(Cl)cc2)S(C)(=O)=O)c(C)c1 (centres undefined) | inactive
36 | C[C@@H]1CN([C@@H](C)CO)C(=O)Cc2cc(NS(C)(=O)=O)ccc2O[C@@H]1CN(C)Cc1ccc2c(c1)OCO2 | inactive
37 | COc1ccc(NC(=O)Nc2nn(Cc3ccc(Cl)cc3Cl)cc2Br)cc1OC | inactive
38 | Cc1ccc(C(=O)C2C(=O)C(=O)N(Cc3cccnc3)C2c2ccc(Cl)c(Cl)c2)o1 (centres undefined) | inactive
39 | CC(C)C(NS(=O)(=O)c1ccc(-c2ccc(Br)cc2)cc1)C(=O)O (centres undefined) | inactive
40 | C[C@@H]1CN([C@@H](C)CO)C(=O)CCCn2cc(nn2)CO[C@H]1CN(C)Cc1cccc2c1OCCCO2 | inactive
41 | C[C@@H]1CN([C@H](C)CO)C(=O)c2cccc(NS(=O)(=O)c3cn(C)cn3)c2O[C@@H]1CN(C)Cc1ccc(C(F)(F)F)cc1 | inactive
42 | Cc1nnc(SCc2cc(=O)[nH]c(N3CCN(Cc4ccccc4)CC3)n2)s1 | inactive
43 | OC(CCCN1CCN(c2ncc(F)cn2)CC1)c1ccc(F)cc1 (centres undefined) | inactive
44 | Cc1noc(C)c1NC(=O)Nc1ccc2c(c1)CC(=O)N([C@H](C)CO)C[C@H](C)[C@H](CN(C)C(=O)NC(C)C)O2 | inactive
45 | C[C@H]1CN([C@@H](C)CO)C(=O)c2cc(NC(=O)Nc3ccccc3)ccc2O[C@@H]1CN(C)C(=O)Nc1ccccc1 | inactive
46 | COC(=O)C(C)N(C(=O)c1ccccc1[N+](=O)[O-])c1c(C)cccc1C (centres undefined) | inactive
47 | COc1ccc(C#Cc2ccc3c(c2)[C@]2(C(=O)N3)[C@H](c3ccccc3OCCO)N3[C@H](c4ccccc4)[C@H](c4ccccc4)OC(=O)[C@H]3[C@@H]2C(=O)N2CCCCCCC2)cc1 | inactive
48 | COc1ccc(CN(C)C[C@H]2Oc3c(NC(=O)c4ccncc4)cccc3C(=O)N([C@H](C)CO)C[C@@H]2C)cc1 | inactive
49 | C[C@H](CO)N1C[C@H](C)[C@H](CN(C)Cc2ccc(C(=O)O)cc2)Oc2c(NC(=O)C3CCOCC3)cccc2C1=O | inactive
50 | C[C@@H]1CN([C@H](C)CO)C(=O)CCCn2cc(nn2)CO[C@H]1CN(C)S(=O)(=O)c1ccc(Oc2ccccc2)nc1 | inactive

Row | SMILES | outcome
51 | COCCCNC(=O)C(=O)c1cn(C)c2ccccc12 | inactive
52 | C[C@@H]1CN([C@H](C)CO)C(=O)Cc2cc(NC(=O)CCCN(C)C)ccc2O[C@@H]1CN(C)S(=O)(=O)c1cccs1 | inactive
53 | C[C@H]1CN([C@@H](C)CO)C(=O)Cc2cc(NC(=O)Nc3cccc4ccccc34)ccc2O[C@H]1CN(C)CC1CC1 | inactive
54 | C[C@@H]1CN([C@@H](C)CO)C(=O)c2cc(NC(=O)Nc3cccc4ccccc34)ccc2O[C@@H]1CN(C)C(=O)NC1CCCCC1 | inactive
55 | C[C@@H]1CCCCO[C@@H](CN(C)C(=O)Cc2ccccc2)[C@H](C)CN([C@@H](C)CO)C(=O)c2cc(NC(=O)Nc3ccc(F)cc3)ccc2O1 | inactive
56 | O=C(CS(=O)(=O)c1ccccc1)Nc1ccc2c(c1)OCCO2 | inactive
57 | CC1(C)CC[C@@]2(C(=O)O)C(C1)C1=CCC3[C@@]4(C)CC[C@H](O)C(C)(C)C4CC[C@@]3(C)[C@]1(C)C[C@H]2O (some centres undefined) | inactive
58 | CCCN(C)C[C@@H]1Oc2ncc(C#Cc3ccccc3)cc2C(=O)N([C@H](C)CO)C[C@@H]1C | inactive
59 | O=C(NCc1ccccc1)C1=C[C@H](C2CC2)C[C@H](OCc2ccc(CO)cc2)O1 | inactive
60 | Cc1ccc(NC(=O)CSc2ncn[nH]2)c(C)c1 | inactive
61 | O=C(C1=C[C@H](C2CC2)C[C@H](OCc2ccc(CO)cc2)O1)N1CCN(Cc2ccccc2)CC1 | inactive
62 | COc1ccc(NC(=S)NCc2cc(C)n(C)n2)cc1OC | inactive
63 | CO[C@H]1C(=O)c2c(O)c(CC=C(C)C)c(O)c(CC=C(C)C)c2O[C@@H]1c1ccc(O)cc1 | inactive
64 | COc1ccc(S(=O)(=O)N(C)C[C@H]2Oc3c(NC(=O)NC4CCCCC4)cccc3C(=O)N([C@@H](C)CO)C[C@@H]2C)cc1 | inactive
65 | O=C(c1cc2ccccc2oc1=O)N(Cc1ccc(F)cc1)Cc1ccco1 | inactive
66 | O=C1C[C@@](C(=O)NCC(F)(F)F)(c2ccc([N+](=O)[O-])cc2)[C@@H](c2ccc(CO)cc2I)N1C1CCCCC1 | inactive
67 | C=CCn1c(SCc2nc3ccccc3[nH]2)nnc1-c1ccccc1 | inactive
68 | COc1ccc(S(=O)(=O)N(C)C[C@@H]2Oc3c(NS(=O)(=O)c4ccccc4)cccc3C(=O)N([C@@H](C)CO)C[C@@H]2C)cc1 | inactive
69 | C[C@@H]1CN([C@H](C)CO)C(=O)CCCn2cc(nn2)CO[C@@H]1CN(C)C(=O)Nc1ccc2c(c1)OCO2 | inactive
70 | CC(C)(C)c1ccc(OCC(=O)Nc2cccc(NC(=O)c3ccccc3)c2)cc1 | inactive
71 | C[C@@H]1CN([C@H](C)CO)C(=O)Cc2cc(NC(=O)NC3CCCCC3)ccc2O[C@H]1CN(C)S(=O)(=O)c1ccc(Cl)cc1 | inactive
72 | CC(C)NC(=O)Nc1ccc2c(c1)CC(=O)N([C@@H](C)CO)C[C@@H](C)[C@H](CN(C)Cc1ccc(C(F)(F)F)cc1)O2 | inactive
73 | Oc1ccc(-c2c(-c3ccccc3)nn3c(C(F)(F)F)cc(C(F)(F)F)nc23)cc1 | inactive
74 | OC(COc1ccc2ccccc2c1)Cn1cncn1 (centres undefined) | inactive
